From PubChem BioAssay (NCATS)
Records with an inconclusive call do not appear. Calls of active or inactive are those of the source. The call rests on the fitted dose curve; in most records, active means well fitted curve in the direction sought with a large enough effect; inconclusive means small, poorly fitted or top-dose-only effect, or another doubt; inactive means no such curve, though single readings can be large; an effect the other way counts as inactive or inconclusive.

Tests used:
[1] = qHTS of pediatric cancer cell lines to identify multiple opportunities for drug repurposing: Confirmatory screen for SJ-GBM2 cells (AID 1347116); further: potency means the concentration at half of the fitted maximal effect; nearly all actives have a fitted effect of over 60% in size
Method in brief: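 Viability measured as metabolically active cells via CellTiter-Glo luminescence following 48 hours of compound exposure, 11-point dilutions in confirmatory testing. 500-1,000 cells/well plated 5 hours before dosing; controls were DMSO and 2.3 µM bortezomib.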

[2] = qHTS of pediatric cancer cell lines to identify multiple opportunities for drug repurposing: Confirmatory screen for BT-37 cells (AID 1347117); further: potency means the concentration at half of the fitted maximal effect; nearly all actives have a fitted effect of over 55% in size
Method in brief: (§1)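 Cells (500-1,000/well) in growth media were settled 5 h at 37 degrees C, then given compounds for 48 h. Viability was read as CellTiter-Glo luminescence. Primary runs used MIPE at 11 points (0.78 nM-46 µM) and NPC at 8 points (0.59 nM-46 µM); follow-ups used 11 points.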

[3] = qHTS of pediatric cancer cell lines to identify multiple opportunities for drug repurposing: Confirmatory screen for control Hh wild type fibroblast cells (AID 1347121); further: nearly all actives have a fitted effect of over 70% in size; further: potency means the concentration at half of the fitted maximal effect
Method in brief: as §1

[4] = qHTS of pediatric cancer cell lines to identify multiple opportunities for drug repurposing: Confirmatory screen for U-2 OS cells (AID 1347122); further: potency means the concentration at half of the fitted maximal effect; nearly all actives have a fitted effect of over 65% in size
Method in brief: as §1

[5] = qHTS of pediatric cancer cell lines to identify multiple opportunities for drug repurposing: Confirmatory screen for Rh41 cells (AID 1347123); further: potency means the concentration at half of the fitted maximal effect; nearly all actives have a fitted effect of over 60% in size
Method in brief: as §1

[6] = qHTS of pediatric cancer cell lines to identify multiple opportunities for drug repurposing: Confirmatory screen for RD cells (AID 1347124);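 further: potency means the concentration at half of the fitted maximal effect; cells exposed to compound for 48 h before viability readout; nearly all actives have a fitted effect of over 65% in size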
Method in brief: as §1

[7] = qHTS of pediatric cancer cell lines to identify multiple opportunities for drug repurposing: Confirmatory screen for Rh18 cells (AID 1347125); further: nearly all actives have a fitted effect of over 55% in size; further: potency means the concentration at half of the fitted maximal effect
Method in brief: as §1

[8] = qHTS of pediatric cancer cell lines to identify multiple opportunities for drug repurposing: Confirmatory screen for Rh30 cells (AID 1347126); further: nearly all actives have a fitted effect of over 55% in size; further: potency means the concentration at half of the fitted maximal effect
Method in brief: as §1

[9] = qHTS of pediatric cancer cell lines to identify multiple opportunities for drug repurposing: Confirmatory screen for Saos-2 cells (AID 1347127); further: potency means the concentration at half of the fitted maximal effect; nearly all actives have a fitted effect of over 60% in size
Method in brief: as §1

[10] = qHTS of pediatric cancer cell lines to identify multiple opportunities for drug repurposing: Confirmatory screen for OHS-50 cells (AID 1347128);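 further: compound exposure lasted 48 h at 37 degrees C; nearly all actives have a fitted effect of over 55% in size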; further: potency means the concentration at half of the fitted maximal effect
Method in brief: as §1

[11] = qHTS of pediatric cancer cell lines to identify multiple opportunities for drug repurposing: Confirmatory screen for SK-N-SH cells (AID 1347129);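 further: cells exposed to compound for 48 h before viability read; nearly all actives have a fitted effect of over 60% in size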; further: potency means the concentration at half of the fitted maximal effect
Method in brief: as §1

[12] = tested on: Zika virus NS2B-NS3 protease; experiment: Primary screen GU AMC qHTS for Zika virus inhibitors (AID 1347154); further: nearly all actives have a fitted effect of over 70% in size
Method in brief: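 Unlinked Zika NS2B hydrophilic domain/NS3 protease domain noncovalent complex (25 nM final) in 10 mM Tris-HCl pH 8.0, 0.01% Tween 20, with AMC peptide substrate. Fluorescence (ex 340, em 450 nm) change over 15 min, room temperature; percent inhibition fitted to 4-parameter Hill equation.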

[13] = qHTS of pediatric cancer cell lines to identify multiple opportunities for drug repurposing: Confirmatory screen for NB-EBc1 cells (AID 1347115);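 further: cells exposed to compound for 48 h before the viability read; nearly all actives have a fitted effect of over 45% in size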
Method in brief: as §1

[14] = qHTS of pediatric cancer cell lines to identify multiple opportunities for drug repurposing: Confirmatory screen for TC32 cells (AID 1347118);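 further: potency means the concentration at half of the fitted maximal effect; cells exposed to compound for 48 h before the read; nearly all actives have a fitted effect of over 65% in size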
Method in brief: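 Luminescent CellTiter-Glo read-out of metabolically active TC32 cells after 48 h compound exposure. Primary: MIPE 11-point, 0.78 nM–46 µM; NPC 8-point, 0.59 nM–46 µM. Confirmatory: 11-point dilutions.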

[15] = qHTS of pediatric cancer cell lines to identify multiple opportunities for drug repurposing: Confirmatory screen for MG 63 (6-TG R) cells (AID 1347119)
Method in brief: as §1

[16] = biological target: N-terminal Xaa-Pro-Lys N-methyltransferase 1 (Homo sapiens) (UniProt Q9BV86); experiment: qHTS Assay for Inhibitors of N-terminal methyltransferase 1 (NTMT1): LOPAC validation of the NTMT1 SAHH-coupled ThioGlo3 Assay (AID 1347143); conditions: recombinant NTMT1, SAHH-coupled ThioGlo3 fluorescence;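 further: SAH from peptide methylation measured as thiol fluorescence via SAHH coupling and ThioGlo3; potency means the concentration at half of the fitted maximal effect; nearly all actives have a fitted effect of over 70% in size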
Chain of N-terminal Xaa-Pro-Lys N-methyltransferase 1 (Homo sapiens) (Q9BV86 whole entry, looked up): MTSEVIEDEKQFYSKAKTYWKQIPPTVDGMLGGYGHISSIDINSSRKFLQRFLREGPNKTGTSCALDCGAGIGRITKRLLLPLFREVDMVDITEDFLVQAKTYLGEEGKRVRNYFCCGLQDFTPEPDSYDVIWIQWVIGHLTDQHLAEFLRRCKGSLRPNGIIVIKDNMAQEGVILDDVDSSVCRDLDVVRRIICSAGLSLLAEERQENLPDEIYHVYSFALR
Method in brief: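 In this qHTS pilot against the LOPAC set, 125nM NTMT1 met compounds tested at multiple concentrations, and fluorescence was normalized to background.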

[17] = tested on: Zika virus NS2B-NS3 protease (unlinked); experiment: Optimization of GU AMC qHTS for Zika virus inhibitors: Unlinked NS2B-NS3 protease assay (AID 1347151); conditions: recombinant ZIKV NS2B-NS3 protease, fluorogenic AMC substrate; further: potency means the concentration at half of the fitted maximal effect; nearly all actives have a fitted effect of over 80% in size
Method in brief: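 Noncovalent NS2B hydrophilic domain–NS3 protease complex (25 nM final) in 10 mM Tris-HCl pH 8.0, 0.01% Tween 20; AMC substrate, room temperature 15 min (~20% conversion); fluorescence change normalized, 4-parameter Hill fit.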

[18] = Confirmatory screen GU Rhodamine qHTS for Zika virus inhibitors qHTS (AID 1347157); further: potency means the concentration at half of the fitted maximal effect; nearly all actives have a fitted effect of over 70% in size
Method in brief: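 Unlinked NS2B/NS3, 25 nM; Rhod110 peptide, 1.5 microM; compounds, up to 114 microM. Reaction run 15 min at RT in 10 mM Tris-HCl pH 8.0, 0.01% Tween 20; kinetic fluorescence change fitted with a 4-parameter Hill model.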

Cc1ccc(-c2ncn(-c3ccc(Nc4nccc(-c5cccc(N6CCOCC6)c5)n4)cc3)n2)cn1
Potency [1]: 0.24 µM (active) | Potency [2]: 0.0851 µM (active) | Potency [3]: inactive | Potency [4]: 0.24 µM (active) | Potency [5]: 0.151 µM (active) | Potency [6]: 0.24 µM (active) | Potency [7]: 0.107 µM (active) | Potency [8]: 0.12 µM (active) | Potency [9]: 0.107 µM (active) | Potency [10]: 0.537 µM (active) | Potency [11]: 0.303 µM (active) | Potency [12]: inactive

Cc1cn(-c2cc(NC(=O)c3ccc(C)c(Nc4nccc(-c5cccnc5)n4)c3)cc(C(F)(F)F)c2)cn1
Potency [13]: inactive | Potency [2]: 16.5 µM (active) | Potency [3]: inactive | Potency [5]: 11.7 µM (active) | Potency [8]: 20.8 µM (active) | Potency [10]: 18.5 µM (active) | Potency [11]: 18.7 µM (active) | Potency [12]: inactive

CN1CCN(c2cc(C(=O)Nc3ccc4c(c3)-c3c(c(C(N)=O)nn3-c3ccc(F)cc3)CC4)c(Cl)cn2)CC1
Potency [2]: 20.8 µM (active) | Potency [14]: 20.8 µM (active) | Potency [5]: 14.7 µM (active) | Potency [7]: 26.1 µM (active) | Potency [8]: 0.465 µM (active) | Potency [10]: 23.3 µM (active) | Potency [11]: 20.9 µM (active) | Potency [12]: inactive

O=C(Cc1ccc(-c2ccc(OCCN3CCOCC3)cc2)cn1)NCc1ccccc1
Potency [2]: 0.147 µM (active) | Potency [14]: 0.117 µM (active) | Potency [15]: 0.0827 µM (active) | Potency [4]: 0.369 µM (active) | Potency [5]: 0.0928 µM (active) | Potency [7]: inactive | Potency [8]: inactive | Potency [12]: inactive

COc1cccc(-c2ccc(NC(=O)C3=C(C(=O)O)CCC3)c(F)c2)c1
Potency [1]: 1.17 µM (active) | Potency [3]: inactive | Potency [4]: 14.7 µM (active) | Potency [6]: 1.17 µM (active) | Potency [7]: inactive | Potency [8]: 7.37 µM (active) | Potency [10]: inactive | Potency [11]: inactive | Potency [12]: inactive

COC(=O)Nc1nc2ccc(C(=O)c3ccc(F)cc3)cc2[nH]1
Potency [1]: 2.33 µM (active) | Potency [2]: 2.61 µM (active) | Potency [14]: 1.17 µM (active) | Potency [15]: 1.47 µM (active) | Potency [3]: inactive | Potency [6]: 2.93 µM (active) | Potency [7]: inactive | Potency [8]: inactive | Potency [9]: 1.85 µM (active) | Potency [10]: 2.61 µM (active) | Potency [11]: inactive | Potency [12]: inactive

Cc1[nH]nc2ccc(-c3cncc(OC[C@@H](N)Cc4ccccc4)c3)cc12
Potency [2]: 2.93 µM (active) | Potency [14]: 2.93 µM (active) | Potency [3]: 23.3 µM (active) | Potency [7]: 8.27 µM (active) | Potency [8]: 47.9 µM (active) | Potency [9]: 4.65 µM (active) | Potency [10]: 4.65 µM (active) | Potency [11]: 2.15 µM (active)

Cc1c(CN2CCN(S(C)(=O)=O)CC2)sc2c(N3CCOCC3)nc(-c3cnc(N)nc3)nc12
Potency [2]: 2.08 µM (active) | Potency [14]: 0.737 µM (active) | Potency [5]: 0.928 µM (active) | Potency [7]: 1.04 µM (active) | Potency [9]: 1.31 µM (active) | Potency [10]: 2.33 µM (active) | Potency [11]: 2.96 µM (active) | Potency [12]: inactive

COc1cc(=C2C=c3ccccc3=N2)[nH]c1=Cc1[nH]c(C)cc1C
Potency [1]: 43.7 µM (active) | Potency [2]: 7.37 µM (active) | Potency [14]: 7.37 µM (active) | Potency [8]: 17.4 µM (active) | Potency [9]: 8.27 µM (active) | Potency [11]: 1.24 µM (active) | Potency [12]: inactive

Cc1nc2ccc(CN(C)c3ccc(C(=O)N[C@@H](CCC(=O)O)C(=O)O)s3)cc2c(=O)[nH]1
Potency [14]: 0.0522 µM (active)

Nc1cc(C(F)(F)F)c(-c2cc(N3CCOCC3)nc(N3CCOCC3)n2)cn1
Potency [15]: 3.69 µM (active)

Cc1cc(Nc2cc(N3CCN(C)CC3)nc(Sc3ccc(NC(=O)C4CC4)cc3)n2)n[nH]1
Potency [15]: 2.61 µM (active)

O=c1c2ccccc2nc2n1CCc1c-2[nH]c2ccccc12
Potency [16]: 56.2 µM (active) | Potency [17]: 26.7 µM (active)

O=C(O)C1(Cc2cccc(Nc3nccs3)n2)CCC(Oc2cccc(Cl)c2F)CC1 (configuration not stated)
Potency [18]: 6.98 µM (active)

N#Cc1c(O)c2c(-c3ccc(-c4ccccc4O)cc3)csc2[nH]c1=O
Potency [18]: 2.21 µM (active)
